Results from PubChem BioAssay (NCI).
The panel holds about 83,000 compounds, 20% with a hit somewhere; the sample as a whole holds those more often.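 Plates (96-well) were seeded with cells, treated with compound at one concentration, and incubated for 48 hours before percent growth was determined.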 Values without a mark were called inactive. Active and inactive are the calls of the source. The calls were made as follows: active = growth percent below 10; inactive = the rest.

Tests used:
Experiment in all cases: NCI-60 one-dose screen, 48 h (100 = growth as untreated, 0 = no growth, -100 = all killed)
Settings in all cases: 10 µM unless noted
NCI-H23 lung = tested on: NCI-H23 lung
NCI-H226 lung = tested on: NCI-H226 lung
NCI-H322M lung = tested on: NCI-H322M lung
HOP-62 NSCLC = tested on: HOP-62 NSCLC
NCI-H460 lung = tested on: NCI-H460 lung
NCI-H522 lung = tested on: NCI-H522 lung
A549/ATCC NSCLC = tested on: A549/ATCC NSCLC
786-0 renal = tested on: 786-0 renal
COLO 205 colon = tested on: COLO 205 colon
DU-145 prostate = tested on: DU-145 prostate
K-562 leukemia = tested on: K-562 leukemia
MALME-3M melanoma = tested on: MALME-3M melanoma
MDA-MB-231 breast = tested on: MDA-MB-231 breast
RXF 393 renal = tested on: RXF 393 renal
SF-268 CNS = tested on: SF-268 CNS
SF-295 CNS = tested on: SF-295 CNS
SF-539 CNS = tested on: SF-539 CNS
UACC-257 melanoma = tested on: UACC-257 melanoma
M14 melanoma = tested on: M14 melanoma

Structure (SMILES)	growth (NCI-H23 lung)	growth (NCI-H226 lung)	growth (NCI-H322M lung)	growth (HOP-62 NSCLC)	growth (NCI-H460 lung)	growth (NCI-H522 lung)	growth (A549/ATCC NSCLC)	growth (786-0 renal)	growth (COLO 205 colon)	growth (DU-145 prostate)	growth (K-562 leukemia)	growth (MALME-3M melanoma)	growth (MDA-MB-231 breast)	growth (RXF 393 renal)	growth (SF-268 CNS)	growth (SF-295 CNS)	growth (SF-539 CNS)	growth (UACC-257 melanoma)	growth (M14 melanoma)
CN(C)CCN(C)c1ccc2ncc(C#Cc3cncc(C(=O)Nc4ccc(CN5CCN(C)CC5)c(C(F)(F)F)c4)c3)n2n1	-66.4% (active)	64.3%	89%	33.6%	-76% (active)	97%	-40.5% (active)	90.9%	25.1%	-59.2% (active)	3.58% (active)	61.9%	-53.4% (active)	-90.1% (active)	64.6%	83.8%	-9.03% (active)	107%	-80.8% (active)
O=C(Nc1nonc1-c1ccccc1)c1ccc(C(F)(F)F)cc1	72.6%	89.4%	86.9%	81.5%	47.6%	82.7%	87.3%	90.4%	119%	92.5%	70%	68.5%	85.1%	90.3%	81.6%	59.7%	95.9%	77.8%	71.1%
COc1ccc(/C=C/C(=O)c2cc(S(N)(=O)=O)c(OC)cc2OC)cc1	74.7%	100%	77.2%	83%	69.8%	78%	84.3%	88.1%	92.6%	17.3%	26.1%	98%	64.6%	40.1%	80.7%	93.2%	76.4%	87.9%	84.3%
O=c1c2ccccc2nc(COc2ccccc2)n1NS(=O)(=O)c1ccc(Cl)cc1	82.8%	83%	82.9%	75%	96.1%	69.4%	86%	107%	95%	100%	47.3%	82.1%	67.4%	97%	88.6%	97.2%	86.9%	91.2%	74.2%
Nc1ncc(-c2ccc3ncnc(Nc4cccc(Cl)c4F)c3c2)cn1	72.8%	66.6%	11%	47.5%	62.2%	32.2%	51.9%	43.5%	86.4%	48.9%	80.5%	49.3%	55.3%		53.8%	44.9%	68.4%	89.4%	
Cc1occc1-c1nc2s/c(=C/c3ccc(-c4cc(C(F)(F)F)ccc4Cl)o3)c(=O)n2n1	104%	98.1%	101%	116%	109%	98.2%	102%	103%	112%	103%	105%	98.5%	104%	108%	97.2%	99.7%	103%	105%	97.1%
Cc1ccc(S(=O)(=O)NCCNc2nc(Nc3ccc(N4CCN(C)CC4)cc3)nc3ccsc23)cc1	100%	104%	110%	112%	96.4%	109%	93.8%	91.3%	113%	102%	0.196% (active)	117%	109%	70%	74.9%	98.2%	94.9%	107%	106%
COc1cc(/C=C2\C(=O)Nc3cc(Cl)ccc32)ccc1OCc1ccc(F)cc1	101%	91.2%	98.2%	95.9%	99%	92.9%	110%	108%	110%	104%	97.7%	92.7%	92.1%		101%	97.1%	95%	109%	
CC(C)c1ccc(NCc2cn(-c3ccc(C(=O)O)cc3)nc2-c2cc(C(F)(F)F)cc(C(F)(F)F)c2)cc1	83.2%	85.8%	85.1%	94.9%	83%	85%	79.8%	90.7%	96.5%	89.6%	79.8%	71%	91.8%	97.2%	88.1%	98.5%	83.6%	94.9%	86%
COC(=O)C[Se]C(=O)Cc1c(C)n(C(=O)c2ccc(Cl)cc2)c2ccc(OC)cc12	11.5%	52.8%	44.7%	25.4%	16.3%	44.8%	18.7%	83.3%	49.5%	25.6%	54%	46.5%	30.9%		40.7%	9.86% (active)	39.9%	65.2%	
CCNC(=O)N1CCc2cc(OC)c(OCCc3ccc(OC)c(N)c3)cc2C1c1cc(C)c(C)cc1C (stereo not given)	41.8%	44.7%	53.6%	34.2%	4.34% (active)	5.26% (active)	19.6%	23.3%	55.9%	38.7%	20.5%	45.5%	53.1%	22.5%	40.7%	18.3%	26.4%	50%	27.9%
Cc1cccc2c3c(sc12)C(c1ccc(F)cc1)C(C#N)=C(/N=C/c1ccc(Cl)cc1)O3 (stereo not given)	19.1%	29.9%	47.4%	28%	5.27% (active)	-53% (active)	21.7%	25.6%	-49% (active)	20.8%	7.18% (active)	63.5%	25.6%	2.24% (active)	41.5%	3.61% (active)	-13.1% (active)	56.4%	-3.44% (active)
CCCn1cnc2c(c1=N)C(c1ccc(OC)cc1)c1sc3c(C)cccc3c1O2 (stereo not given)	23.1%	63.8%	45.3%	43.6%	6.21% (active)	-3.75% (active)	29.2%	31.1%	7.69% (active)	19.1%	13%	57.8%	27.4%	-5.55% (active)	39%	-6.82% (active)	-21.6% (active)	86.7%	2.53% (active)
Cc1ccc(C2=Nn3c(nnc3-c3ccccc3)SC2)cc1	36.6%	61.2%	60.8%	27.5%	11.1%	-2.45% (active)	44.6%	46.8%	3.27% (active)	22.2%	15.7%	59.5%	51.4%	-6.84% (active)	49.5%	10.4%	11.2%	55.5%	12.2%
CS(=O)(=O)Nc1cc(-c2ccc3ncc(C#N)c(NCc4cccc(F)c4)c3c2)cnc1Cl	-1.85% (active)	9.2% (active)	12.5%	-6.39% (active)	5.88% (active)	10.7%	7.5% (active)	10.8%	-45.9% (active)	17.8%	14.1%	-35.7% (active)	0.274% (active)		3.62% (active)	-21.9% (active)	-26.4% (active)	1.5% (active)	
CCOC(=O)c1c(Nc2ccccc2)nn2c(-c3ccccc3)ccnc12	86.2%	85.3%	94.2%	101%	97.9%	87.9%	92.4%	86.6%	99.5%	97.5%	63.8%	105%	82.4%		113%	92.9%	92.5%	112%	110%
